# In ChEMBL document CHEMBL1157539, “Thousands of chemical starting points for antimalarial lead identification” (Nature, 2010):
# Tested on: Plasmodium falciparum
# Experiment: GSK_TCMDC: Inhibition of Plasmodium falciparum Dd2 in whole red blood cells, using parasite LDH activity as an index of growth. Test compounds present at 2uM
# Assay type: functional
row,SMILES,Inhibition [%]
1,CN(Cc1ccc(C#N)cc1)C1CCN(c2cc(NC(=O)c3cccc(F)c3)ccn2)CC1.O=C(O)C(F)(F)F,0
2,Clc1cc(Nc2ccnc3ccc(Br)cc23)ccc1Oc1ccc(Cl)c2ccccc12,86
3,C=C(C)CSc1nc2c(c(=O)n1CCc1ccccc1)C1(CCCC1)Cc1ccccc1-2,80
4,CCCCCOc1ccc(C(=NC)N(CCCCC)CCCCC)c2ccccc12.I,80
5,Cn1nc(-c2ccc(NC(=O)Nc3cc(C(F)(F)F)ccc3F)c(F)c2)c2cnc(NCCCn3ccnc3)nc21.O=C(O)C(F)(F)F,97
6,CN1CCN(c2ccc(Nc3nccc(-c4c(-c5cccc(NC(=O)c6c(F)cccc6F)c5)nn5ccccc45)n3)cc2)CC1,98
7,CC(C)C1C(=O)N(S(C)(=O)=O)C2CCN(C(=O)c3ccc(CN4CCCCC4)c([N+](=O)[O-])c3)C12.Cl (stereo not drawn),100
8,Cl.c1ccc(Oc2ccc(Nc3ccnc4cc(-c5ccc(CN6CCNCC6)o5)ccc34)cc2)nc1,99
9,COc1ccccc1C1CCN(C2CCC(NC(=O)/C=C/c3cc(C(F)(F)F)cc(C(F)(F)F)c3)CC2)CC1 (stereo not drawn),21
10,Cl.Nc1c2c(nc3ccc(NC(=O)Cc4ccccc4)cc13)CCCC2,0
11,COc1cc(NC(=O)Nc2cc(C)nc3ccccc23)cc(OC)c1,57
12,CCCC1(NC[C@@H](O)[C@H](Cc2ccccc2)NC(=O)c2cc(NCC)cc(N3CCCCS3(=O)=O)c2)CCC1.Cl,86
13,CC1CCCCN1CCCNc1nc(NCc2ccccc2)c2ccccc2n1 (stereo not drawn),14
